From PubChem BioAssay AID2642 (Johns Hopkins Ion Channel Center, 2010)
In all, about 310,000 compounds went through this assay and about 3,900 (1.3%) were called active.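 The calls were made as follows: active = compounds whose thallium flux B-score, printed positive for inhibition, exceeds three library SD while starting fluorescence stays within three; inactive = the rest.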 The sample as a whole holds a higher share of actives than the screen did.

What follows are compounds tested against Potassium voltage-gated channel subfamily KQT member 1 (Homo sapiens) (UniProt P51787) (assay: inhibitors of human KCNQ1 channel, primary screen, cell-based, thallium flux, high-throughput (AID 2642;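 also: channel opened by potassium depolarization with thallium stimulus after 20 min compound exposure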)). Conditions: CHO-K1 KCNQ1, FluxOR thallium flux fluorescence, at 10 µM; active compounds read high.
Chain of Potassium voltage-gated channel subfamily KQT member 1 (Homo sapiens) (P51787 whole entry, looked up): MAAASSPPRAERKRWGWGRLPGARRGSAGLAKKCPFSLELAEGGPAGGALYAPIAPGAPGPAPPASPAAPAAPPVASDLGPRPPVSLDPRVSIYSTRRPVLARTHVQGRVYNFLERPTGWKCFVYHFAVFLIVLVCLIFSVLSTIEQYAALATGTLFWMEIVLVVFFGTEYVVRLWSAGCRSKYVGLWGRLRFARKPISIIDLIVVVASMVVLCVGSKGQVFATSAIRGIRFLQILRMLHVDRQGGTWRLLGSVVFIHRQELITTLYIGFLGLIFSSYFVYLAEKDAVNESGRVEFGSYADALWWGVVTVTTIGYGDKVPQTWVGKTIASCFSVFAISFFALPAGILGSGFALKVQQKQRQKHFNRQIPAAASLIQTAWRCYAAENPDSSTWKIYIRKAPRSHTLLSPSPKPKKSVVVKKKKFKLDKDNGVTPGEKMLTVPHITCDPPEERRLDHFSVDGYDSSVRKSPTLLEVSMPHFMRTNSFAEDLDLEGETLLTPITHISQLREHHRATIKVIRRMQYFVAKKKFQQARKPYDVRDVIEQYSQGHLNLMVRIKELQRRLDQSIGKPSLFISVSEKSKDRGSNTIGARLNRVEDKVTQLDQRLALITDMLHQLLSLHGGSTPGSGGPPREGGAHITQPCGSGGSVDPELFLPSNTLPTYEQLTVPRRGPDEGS

Structure (SMILES)	B-score
CCC(=O)Nc1nc(C)c(C(=O)Nc2cccc(Cl)c2)s1	inactive
CCCC(NS(=O)(=O)c1ccc(OC)cc1)C(=O)O (stereo not given)	inactive
CCOC(=O)C1CCN(C(=O)C2CCN(S(=O)(=O)CC)CC2)CC1	inactive
CNC(=O)c1ccsc1NC(=O)c1ccc(S(=O)(=O)N2CCOCC2)cc1	inactive
COc1ccc(NC(=O)C(CC(C)C)NC(=O)C2CCC(C)CC2)cc1 (stereo not given)	inactive
COC(=O)c1cccc(N(C(=O)CNC(=O)c2cccs2)C(C(=O)NCC2CCCO2)c2ccc(OC)c(OC)c2)c1 (stereo not given)	inactive
CC12CN(NC(=O)c3ccc(Cl)cc3)C3(C#N)CC1CCC23C (stereo not given)	inactive
COc1ccc(/C(=N\O)c2nccc3cc(OC)c(OC)cc23)cc1OC	inactive
C=CCN1CN(S(=O)(=O)c2ccc(OC)cc2)c2nc3ccccc3nc21	inactive
O=[N+]([O-])/C=C/c1ccc2c(ccn2Cc2ccccc2)c1	inactive
CCOc1cc(CN2CCCC(CO)(Cc3ccc(F)cc3F)C2)ccc1OC (stereo not given)	inactive
C/C(=N\NC(=O)Cc1ccccc1[N+](=O)[O-])c1cccnc1	inactive
O=C(NCCN1CCOCC1)c1ccc2c(c1)N(Cc1ccc(Cl)cc1)CCS2	inactive
Cc1cccc(NC(=O)c2sc(-c3ccccc3)nc2-c2ccc([N+](=O)[O-])cc2)c1	6 (active)
CC(=O)c1ccccc1OCc1ccc(C(=O)c2ccccc2)cc1	9 (active)
Fc1cc(Br)ccc1NC(=S)Nc1cccnc1	7 (active)
COCCn1cnc2c1c(=O)n(Cc1ccc(Br)cc1)c(=O)n2Cc1ccccc1	inactive
O=C1/C(=C/c2ccc(F)cc2)SC(=S)N1CCCC(=O)N1CCCCC1CCO (stereo not given)	inactive
COc1ccc(-c2ccc(Nc3ccc(S(=O)(=O)N4CCCC4)cc3)nn2)cc1OC	inactive
CC(=O)N1CCCc2cc(S(=O)(=O)N3CCCC(C(=O)NCc4ccc(Cl)cc4)C3)ccc21 (stereo not given)	inactive
CCn1c(SCCC(C)C)nnc1-c1c[nH]c2ccccc12	6 (active)
C/C(N)=C(/C#N)C(=O)COC(=O)c1cc(-c2ccc(C)cc2)nc2ccccc12	inactive

Structure (SMILES)	B-score
CCC(C(=O)OCC(=O)Nc1ccc(C(=O)Nc2ccc(OC)cc2)cc1)c1ccccc1 (stereo not given)	inactive
Cc1ccc(NC(=O)COc2ccc(-n3ccnc3)cc2)cc1Cl	inactive
CCCN1C(=O)C(Cc2nc3ccccc3c(=O)n2-c2ccccc2)c2cc(C)ccc21 (stereo not given)	inactive
CCOC(=O)C(C)n1cnc2scc(-c3ccc(C)c(C)c3)c2c1=O (stereo not given)	6 (active)
C=CCc1c(C)nc2cc(-c3ccccc3)[nH]n2c1=O	inactive
CCCCS(=O)c1snnc1C (stereo not given)	inactive
O=C(O)CCC(=O)NCc1ccc2[nH]c3c(c2c1)CCCC3	inactive
O=C1NC(=O)C(c2ccc(Cl)cc2)N1 (stereo not given)	inactive
COC(=O)c1ccc(S(=O)(=O)N2CCc3ccccc3C2)cc1	inactive
Cc1cc(C(=O)CCC(=O)NNC(=O)c2ccccc2O)c(C)s1	6 (active)
CCOC(=O)CCc1c(C)c(C#N)c2[nH]c3ccccc3n2c1=O	inactive
CCCOc1cccc(C(=O)Nc2ccccc2C(=O)N2CCN(C)CC2)c1	inactive
Cc1cccc(CSc2ccc(-c3cccs3)nn2)c1	7 (active)
Cc1cc(C)n(-c2nnc(C)n2NC(=O)c2cccc(Cl)c2)n1	inactive
Cc1cc(C(=O)NC2CCCc3c2cnn3-c2cccc(C)c2C)c(C)o1 (stereo not given)	inactive
NS(=O)(=O)c1ccc(CCNC(=S)Nc2ccc(S(N)(=O)=O)cc2)cc1	inactive
Cc1nnc2n1N=C(c1ccc3c(c1)NC(=O)CO3)CS2	inactive
CCC(=O)Nc1ccc(C(=O)Nc2ccc3c(c2)C(=O)N(CC2CCCO2)C3=O)cc1 (stereo not given)	inactive
O=C1c2ccccc2C(=O)c2c1cccc2N1CCN(CCO)CC1	inactive
O=S(=O)(NCCSc1ccccn1)c1ccc(Cl)cc1	inactive
c1ccc2c(NCC3CCCO3)nc(-c3ccncc3)nc2c1 (stereo not given)	inactive
NS(=O)(=O)c1cc(C(=O)NCCOc2ccccc2)c(Cl)cc1Cl	inactive

Structure (SMILES)	B-score
COc1ccc(N(CC(=O)Nc2ccc(F)c(F)c2)S(=O)(=O)c2c(C)[nH]c(=O)[nH]c2=O)cc1	inactive
O=C(CN1C(=O)NC2(CCCCCC2)C1=O)NC1CC1	inactive
Cc1cn(C)c(=O)n(C)c1=O	inactive
Cc1cccc(NC(=O)C2CCCN(C(=O)Nc3ccc(F)cc3)C2)c1C (stereo not given)	inactive
COc1cc(OC)c(OC)cc1/C=N/Nc1ncnc2c1[nH]c1ccc(C)cc12	inactive
CC1CCCN(C(C(=O)Nc2ccc(C(C)C)cc2)c2ccc3c(c2)OCO3)C1 (stereo not given)	7 (active)
CCC(C)[C@H](NC(=O)N1c2ccccc2NC(=O)[C@@H]1C(C)C)C(=O)N[C@@H](Cc1ccccc1)C(=O)O (stereo not given in full)	inactive
COc1ccc(C(=O)Nc2sc(C)c(C)c2CN2CCOCC2)cc1	inactive
C=CCOc1cccc(C2C(C(=O)c3ccc(C)o3)=C(O)C(=O)N2CCCn2ccnc2)c1 (stereo not given)	inactive
COc1ccc(/C=C(/NC(=O)c2ccc(C)cc2)c2nc3ccccc3[nH]2)cc1OC	inactive
CC(Oc1ccc(F)cc1)C(=O)Nc1cc(S(=O)(=O)N2CCOCC2)ccc1N1CCN(C)CC1 (stereo not given)	inactive
COc1ccc(S(=O)(=O)/N=C2\C=C(NS(=O)(=O)c3ccccc3)C(=O)c3ccccc32)cc1	6 (active)
COc1ccccc1NC(=O)C[n+]1ccccc1	inactive
Cc1nc(Nc2ccc3c(c2)OCCO3)c2nnn(Cc3ccccc3Cl)c2n1	7 (active)
CCC(C)C(NC(=O)C1CCC(=O)N1C(=O)OCc1ccccc1)C(=O)NC(C(=O)N1CCCC1C(N)=O)C(C)CC (stereo not given)	inactive
COc1ccc(C(CNC(=O)c2cccc(S(=O)(=O)Nc3ccccc3Cl)c2)N2CCOCC2)cc1 (stereo not given)	inactive
COC(=O)c1sc(N2CCN(Cc3ccccc3)CC2)nc1N	inactive
CCOC(=O)c1cnc(SC)nc1Sc1ccc(Cl)cc1Cl	6 (active)
CC1Cc2ccccc2N1S(=O)(=O)c1ccc(Cl)nc1 (stereo not given)	inactive
COc1cccc(-c2cnc(OC(C)(C)C)nc2OC(C)(C)C)c1	8 (active)
COc1ccc(CCNCc2c(-c3ccccc3)n(C)c3ccccc23)cc1	7 (active)
CC1CCCC(N2CCN(C(=O)c3ccc(F)cc3)CC2)C1 (stereo not given)	inactive

Structure (SMILES)	B-score
Cc1cccc(C(=O)NNC(=O)CSc2nnc(C(C)C)n2C)c1	inactive
O=C(O)c1ccc2c(=O)n3c(nc2c1)/C(=C/c1ccc(Cl)c([N+](=O)[O-])c1)CC3	inactive
Cc1nn(CC(=O)NCCc2ccccc2)c(=O)c2cc3occc3n12	inactive
CCOc1ccc(N/C(N)=N/c2nc(C)c(C)c(=O)[nH]2)cc1	inactive
Cc1cc(N2C(=O)C(O)=C(C(=O)c3ccc(C)o3)C2c2ccc(OCc3ccccc3)cc2)no1 (stereo not given)	inactive
Cc1cc(C)cc(NC(=O)CCN2C(=O)c3ccccc3C2=O)c1	inactive
COC(=O)c1ccc(NC(=O)c2ccccc2NS(=O)(=O)c2ccccc2)cc1	inactive
O=C(NN1CCOCC1)c1cccc(F)c1	inactive
CCOc1ccc(NC(=O)COc2ccc(C(=O)N3CCC(C(N)=O)CC3)cc2OC)cc1	inactive
O=C1N(c2ccccc2)C(=Nc2ccccc2)SC12CC2	inactive
N#Cc1c(-c2ccccc2)c(-c2ccccc2)n[nH]c1=O	inactive
CC(=O)Oc1ccccc1C(=O)Nc1ncc([N+](=O)[O-])s1	7 (active)
OCCC1CN(Cc2cccc(O)c2)CCN1CCc1ccccc1 (stereo not given)	inactive
CCS(=O)(=O)C1=NSC2=NC(=O)/C(=C\c3ccc(OS(=O)(=O)c4ccccc4)cc3)C(=N)N21	inactive
CC1Cc2ccccc2N1C(=O)c1cc2sccc2n1Cc1ccccc1 (stereo not given)	6 (active)
O=C(COC(=O)/C(=C/c1cccs1)c1cccs1)NCc1ccccc1Cl	7 (active)
CCOC(=O)c1ccc(NC(=O)c2cccnc2)cc1	inactive
O=C(COC(=O)/C=C/c1cccs1)NC1CCCCC1	inactive
CCc1ccc2c(c1)C1(NN=C(c3ccccc3)S1)C(=O)N2 (stereo not given)	11 (active)
